# Assay results taken from PubChem BioAssay (NCI).
# Several values for one entry are separate records, joined by “and”; a condition that tells them apart may be missing. Equal entries are not always repeated. This is part of a sample that, as a whole, favours compounds with a hit. Of some 83,000 tested, about 20% had one in any assay.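 Compound tested at a single concentration for 48 hours in 96-well plates; a percent growth value below 10 was scored as active.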 Activity calls are given as the source filed them.
# Tested on: MCF7 breast
# Test: NCI-60 one-dose screen, 48 h (100 = growth as untreated, 0 = no growth, -100 = all killed)
# Conditions: 10 µM unless noted
row,Structure (SMILES),growth
1,CCOC(=O)c1c(-c2ccc(C)cc2)c(C#N)c(=O)n(-c2cccc(C(F)(F)F)c2)c1N,94% (inactive)
2,c1cc(NCCCCN2CCOCC2)c2ccc3c(ccc4c(NCCN5CCOCC5)ccnc43)c2n1,58.5% (inactive)
3,CCCO/N=C/c1ccccn1,89.2% (inactive) and 92.4% (inactive)
4,O=C(Nc1ncc(Cc2cccc(C(F)(F)F)c2)s1)c1ccc(-n2cnnn2)cc1,28.7% (inactive)
5,N=C(N)c1ccc(-c2ccc(-c3ccc(Cl)c(Cl)c3)s2)cc1,-62.4% (active)
6,NC(=O)c1c(NC(=O)/C=C/c2cccs2)sc2c1CCC(=O)C2,14.1% (inactive)
7,CCOc1ccccc1NC(=O)c1cc2ccccc2cc1O,70.3% (inactive)
8,O=C(CCl)n1nnnc1Cc1ccccc1,101% (inactive)
9,CCNC(=S)n1nc(SC)c(C(=O)OCC)c1N,92% (inactive)
10,CC/C(=C(/c1ccc(Cl)cc1)c1ccc(OCCN2CCOCC2)cc1)c1ccccc1,86.2% (inactive)
11,O=S(=O)(O)c1ccc(N=Nc2ccc(N=Nc3cccc4ccccc34)c(S(=O)(=O)O)c2)cc1,78.1% (inactive)
12,Nn1c(-c2ccc(Cl)cc2)nc2c(-c3ccc(Cl)cc3)nc3ccc(Cl)cc3c2c1=O,21.7% (inactive)
13,Nc1ncnc2c1C(c1ccc([N+](=O)[O-])cc1)c1sc3c(F)cccc3c1O2 (centres undefined),21.9% (inactive)
14,COc1ccc(C/C(C)=C(/c2ccc(OCCN3CCCCCC3)cc2)c2ccc(OC(=O)c3ccccc3)cc2)cc1,60.5% (inactive)
15,COc1ccc2c(c1)oc1c(C)c3c(c(C)c12)C(=O)N(Nc1ccccc1)C3=O,94.7% (inactive)
16,CC(=O)c1c(C)nc(SCC(=O)Nc2ccc(Cl)cc2)n1-c1ccc(Cl)cc1,82.9% (inactive)
17,C=C1C(=O)O[C@H]2[C@H]1CC/C(CNS(=O)(=O)c1ccc3ccccc3c1)=C\CC[C@@]1(C)O[C@@H]21,-56.9% (active)
18,CN(Cc1ccccc1)c1nc(Cl)c(C2CC(c3ccc4c(c3)OCO4)=NN2c2cc(Cl)cc(Cl)c2)s1 (centres undefined),78.2% (inactive)
19,Cc1cnc(C(=O)NNc2nc3sc4c(c3c(=O)[nH]2)C(C)CCC4)cn1 (centres undefined),13.9% (inactive)
20,N#CC1=C(N)Oc2c(sc3c(Br)cccc23)C1c1ccccn1 (centres undefined),18.8% (inactive)

row,Structure (SMILES),growth
1,Cc1cc2nc(C(Cl)Cl)nc(-c3ccc(Cl)cc3)n2n1,2.98% (active)
2,COc1ccc(/C=C2/C(=O)N=C3N2NC(c2ccccc2)=CN3c2ccccc2)cc1,99.9% (inactive)
3,Nc1nc(Nc2ccc(F)cc2)nn1C(=O)c1cc(Cl)ccc1Cl,48.8% (inactive)
4,O=C1C=C(Nc2ccccc2)c2ncccc2C1=O,-52.2% (active)
5,O=C(N/N=C/c1ccc(O)cc1O)c1cccc(Nc2ccnc(C(F)(F)F)c2)c1,21.2% (inactive)
6,O=C(N=Nc1c(O)[nH]c2ccccc12)Nc1ccc(Br)cc1,79.1% (inactive)
7,Cc1nonc1-c1ccc2c(c1)OCO2,99.6% (inactive) and 98.3% (inactive)
8,COc1ccc(-c2c[nH]c(C(=O)O)c2-c2cc(OC)c(OC)c(OC)c2)cc1,24.2% (inactive)
9,OCCN1CCN(CC/C=C2\c3ccccc3Sc3ccc(Cl)cc32)CC1,17.3% (inactive) and 4.22% (active)
10,O=C(/C=C/c1ccc(F)cc1)Nc1ncc(Cc2ccc(F)cc2)s1,17.9% (inactive)
11,O=C1C(Nc2ccc(Cl)cc2)=C(I)C(=O)c2ncccc21,-34.3% (active)
12,CCCCSc1ccc2nc(-c3ccc(OCCCN=C(N)N)cc3)cn2c1,47% (inactive)
13,COC1=CC(=O)C(OC)=C(O)C1=O,91.5% (inactive)
14,COc1ccc(-c2cc(-c3cccc(Cl)c3)c(C#N)c(=O)[nH]2)c(OC)c1,88.7% (inactive)
15,O=C(c1cccc(Br)c1)N1CCN(c2ccnc3cc(Cl)ccc23)CC1,88.7% (inactive)
16,COc1cc(NC2CCCCC2O)c2nc(-c3ccc(Cl)cc3)ccc2c1 (centres undefined),51.8% (inactive) and 59.4% (inactive)
17,CC(=O)c1nn(-c2ccccc2)/c(=N/N=Cc2cn(-c3ccccc3)nc2-c2cc3ccccc3oc2=O)s1,91.5% (inactive)
18,Nc1ccc(-c2ccc(N)c(Br)c2)cc1Br,17.9% (inactive)
19,FC(F)(F)Sc1ccc(/C=C/c2cc(/C=C/c3ccc(SC(F)(F)F)cc3)n(-c3ccccc3)n2)cc1,89% (inactive)
